In ChEMBL document CHEMBL3988442, “University of Dundee, Small-Polar-MMV Screening Library” (2021):
For some assays here: Measured potencies and affinities stand elsewhere.

How the values were obtained:
Parameters in all cases: scale not given: direction of the effect not stated beside the values
[1] = biological target: Protein translocase subunit SecA (Escherichia coli (strain K12)) (UniProt P10408); assay: Assay to Identify E. coli SecA ATPase Inhibitors; type: functional; details: 30 µM
[2] = biological target: T1, Ubiquitin-activating enzyme e1, putative (Leishmania donovani (strain BPK282A1)) (UniProt E9BSI1); assay: Leishmania donovani Ubiquitin Activating Enzyme (LdE1); type: functional; details: 30 µM
T1 sequence (whole entry): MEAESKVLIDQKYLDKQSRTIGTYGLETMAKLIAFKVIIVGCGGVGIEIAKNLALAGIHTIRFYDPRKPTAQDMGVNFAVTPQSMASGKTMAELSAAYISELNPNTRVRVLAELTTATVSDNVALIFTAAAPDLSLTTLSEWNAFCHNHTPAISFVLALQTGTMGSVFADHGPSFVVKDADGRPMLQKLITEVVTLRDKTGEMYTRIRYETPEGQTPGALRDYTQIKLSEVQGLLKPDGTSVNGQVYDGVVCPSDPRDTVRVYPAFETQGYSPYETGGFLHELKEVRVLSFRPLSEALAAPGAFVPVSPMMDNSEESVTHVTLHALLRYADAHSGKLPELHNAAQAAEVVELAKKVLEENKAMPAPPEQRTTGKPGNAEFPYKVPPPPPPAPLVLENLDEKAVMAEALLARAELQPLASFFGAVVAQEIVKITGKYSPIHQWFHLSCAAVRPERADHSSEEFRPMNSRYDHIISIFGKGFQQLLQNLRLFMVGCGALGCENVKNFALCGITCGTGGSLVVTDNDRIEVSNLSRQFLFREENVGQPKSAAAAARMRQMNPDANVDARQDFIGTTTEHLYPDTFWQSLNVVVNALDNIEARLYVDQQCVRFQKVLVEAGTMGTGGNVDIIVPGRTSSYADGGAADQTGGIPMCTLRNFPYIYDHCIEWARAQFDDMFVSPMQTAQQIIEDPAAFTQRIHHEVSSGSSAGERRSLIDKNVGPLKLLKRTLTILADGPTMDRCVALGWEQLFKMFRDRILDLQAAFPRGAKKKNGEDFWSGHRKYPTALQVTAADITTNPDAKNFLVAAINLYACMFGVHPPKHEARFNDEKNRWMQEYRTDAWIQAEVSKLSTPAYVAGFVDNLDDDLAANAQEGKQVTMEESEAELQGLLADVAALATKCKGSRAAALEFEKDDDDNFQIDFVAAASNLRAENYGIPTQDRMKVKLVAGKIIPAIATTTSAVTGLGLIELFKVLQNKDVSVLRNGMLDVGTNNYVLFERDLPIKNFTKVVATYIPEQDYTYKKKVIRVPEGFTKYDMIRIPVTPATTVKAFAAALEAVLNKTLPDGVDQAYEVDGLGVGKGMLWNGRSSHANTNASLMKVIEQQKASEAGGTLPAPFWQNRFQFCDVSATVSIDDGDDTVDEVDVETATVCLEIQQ

[3] = biological target: T2, Aspartate--tRNA(Asp/Asn) ligase (Mycobacterium tuberculosis (strain ATCC 25618 / H37Rv)) (UniProt P9WFW3); assay: Assay for Asp RNA synthetase-1 from Mycobacterium tuberculosis; type: functional; details: 30 µM; note: in the data most compounds retested in dose-response had high values
T2 sequence (whole entry): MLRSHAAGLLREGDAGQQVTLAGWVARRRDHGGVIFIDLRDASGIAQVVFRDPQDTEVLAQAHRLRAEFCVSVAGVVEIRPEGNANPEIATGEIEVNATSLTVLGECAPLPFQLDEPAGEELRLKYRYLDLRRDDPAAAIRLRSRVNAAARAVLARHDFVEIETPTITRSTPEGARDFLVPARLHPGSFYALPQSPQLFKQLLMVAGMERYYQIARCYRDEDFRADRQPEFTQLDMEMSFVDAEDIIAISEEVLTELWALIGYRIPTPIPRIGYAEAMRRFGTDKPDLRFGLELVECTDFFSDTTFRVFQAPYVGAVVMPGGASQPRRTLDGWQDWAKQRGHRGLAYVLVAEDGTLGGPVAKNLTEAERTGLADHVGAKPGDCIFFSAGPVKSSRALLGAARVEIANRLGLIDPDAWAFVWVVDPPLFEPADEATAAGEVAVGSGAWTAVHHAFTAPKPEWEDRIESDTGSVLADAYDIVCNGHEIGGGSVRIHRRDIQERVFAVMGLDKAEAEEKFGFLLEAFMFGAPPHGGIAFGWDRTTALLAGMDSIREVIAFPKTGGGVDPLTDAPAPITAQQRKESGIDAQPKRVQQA

[4] = biological target: AMP-activated protein kinase, AMPK (Homo sapiens) (UniProt P54646+O43741+P54619+Q9UGJ0+Q9Y478+Q13131+Q9UGI9); assay: AMP-dependent Kinase enzyme assay. An in vitro enzyme assay that detects ADP turnover that is directly proportional to AMPK activity. This uses naive AMPK that is activated during the assay with MK-8722; type: functional; details: 30 µM
[5] = biological target: Sialic acid-binding Ig-like lectin 9 (Homo sapiens) (UniProt Q9Y336); assay: Hs-Siglec9 ALPHAscreen SOP 20170721; details: 10 µM
Trypanosoma cruzi = assay: Trypanosoma cruzi phosphomannomutase and mannose-1-phosphate guanylyltransferase assay; type: functional; details: 10 µM
[6] = biological target: T3, Arginase-2, mitochondrial (Homo sapiens) (UniProt P78540); assay: in vitro enzyme assay to detect the production of urea directly proportional to the activity of Arginase II; type: functional; details: 33.3 µM; note: in the data most compounds retested in dose-response had high values
T3 sequence (whole entry): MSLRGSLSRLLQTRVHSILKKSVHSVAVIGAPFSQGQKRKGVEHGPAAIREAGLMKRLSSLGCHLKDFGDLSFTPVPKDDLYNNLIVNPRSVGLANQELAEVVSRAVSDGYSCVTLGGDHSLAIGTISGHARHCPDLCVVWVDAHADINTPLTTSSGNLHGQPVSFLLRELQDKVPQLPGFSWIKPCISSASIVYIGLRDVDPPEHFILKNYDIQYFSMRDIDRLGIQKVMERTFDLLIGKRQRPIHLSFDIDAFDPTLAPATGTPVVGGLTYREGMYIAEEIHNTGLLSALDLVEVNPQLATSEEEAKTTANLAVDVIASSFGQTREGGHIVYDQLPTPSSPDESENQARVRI

[7] = biological target: T4, Proteasome subunit beta (Trypanosoma cruzi) (UniProt O96673); assay: Trypanosoma cruzi proteasome chymotrypsin-like activity (TcProtChymo) assay.; note: in the data most compounds retested in dose-response had high values; type: functional; details: 9.37 µM
T4 sequence (whole entry): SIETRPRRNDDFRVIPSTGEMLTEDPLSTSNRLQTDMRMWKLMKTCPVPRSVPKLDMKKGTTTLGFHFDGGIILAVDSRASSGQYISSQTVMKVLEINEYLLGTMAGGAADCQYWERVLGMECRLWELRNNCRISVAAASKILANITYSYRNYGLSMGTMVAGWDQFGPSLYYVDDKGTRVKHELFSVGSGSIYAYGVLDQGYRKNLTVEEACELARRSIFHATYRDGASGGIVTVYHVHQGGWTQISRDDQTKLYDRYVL

Homo sapiens = species: Homo sapiens; assay: To identify inhibition of the IFN signalling (Jak-Stat) pathway via expression of an eGFP reporter gene under the control of an IFN-stimulated response element (ISRE) containing MxA promoter.; type: functional; details: 30 µM
[8] = biological target: Shiga toxin 2 (Escherichia coli O157:H7) (UniProt P09385+P09386); assay: E. coli 0.157:H7 Shiga Toxin SOP - stx2 screening assay; type: functional; details: 30 µM
[9] = biological target: T5, Tyrosyl-tRNA synthetase, putative (Trypanosoma cruzi (strain CL Brener)) (UniProt Q4DSP6); assay: Trypanosoma cruzi tyrosyl tRNA synthetase (TcYRS) _High Tyrosine SOP; type: functional; details: 30 µM; note: in the data most compounds retested in dose-response had high values
T5 sequence (whole entry): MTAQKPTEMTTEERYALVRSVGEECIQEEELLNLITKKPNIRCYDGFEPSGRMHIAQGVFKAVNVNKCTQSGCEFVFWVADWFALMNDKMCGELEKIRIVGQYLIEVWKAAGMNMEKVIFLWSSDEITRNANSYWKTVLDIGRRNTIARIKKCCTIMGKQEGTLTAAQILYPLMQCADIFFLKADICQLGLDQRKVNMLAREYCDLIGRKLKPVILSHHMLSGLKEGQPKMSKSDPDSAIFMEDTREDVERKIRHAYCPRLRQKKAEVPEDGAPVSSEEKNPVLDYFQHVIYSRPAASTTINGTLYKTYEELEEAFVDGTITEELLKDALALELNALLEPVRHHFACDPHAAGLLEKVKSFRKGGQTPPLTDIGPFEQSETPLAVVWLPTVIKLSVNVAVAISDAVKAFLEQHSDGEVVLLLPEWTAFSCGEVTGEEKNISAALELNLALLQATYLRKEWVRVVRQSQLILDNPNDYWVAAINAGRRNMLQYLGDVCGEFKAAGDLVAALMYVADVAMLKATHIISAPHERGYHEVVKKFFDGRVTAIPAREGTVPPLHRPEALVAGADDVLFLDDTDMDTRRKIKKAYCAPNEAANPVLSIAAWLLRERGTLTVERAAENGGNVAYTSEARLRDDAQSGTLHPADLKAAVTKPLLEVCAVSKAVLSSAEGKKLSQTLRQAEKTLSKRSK

[10] = biological target: T5, Tyrosyl-tRNA synthetase, putative (Trypanosoma cruzi (strain CL Brener)); assay: Trypanosoma cruzi tyrosyl tRNA synthetase (TcYRS) SOP; type: functional; details: 30 µM
[11] = biological target: Chromo domain-containing protein 1 (Saccharomyces cerevisiae (strain ATCC 204508 / S288c) (Baker's yeast)) (UniProt P32657); assay: ScCHD-1 Enzyme Inhibition Assay; type: functional; details: 30 µM; note: in the data most compounds retested in dose-response had high values
Sequence of Chromo domain-containing protein 1 (Saccharomyces cerevisiae (strain ATCC 204508 / S288c) (Baker's yeast)) (P32657 whole entry, the tested form may be a part): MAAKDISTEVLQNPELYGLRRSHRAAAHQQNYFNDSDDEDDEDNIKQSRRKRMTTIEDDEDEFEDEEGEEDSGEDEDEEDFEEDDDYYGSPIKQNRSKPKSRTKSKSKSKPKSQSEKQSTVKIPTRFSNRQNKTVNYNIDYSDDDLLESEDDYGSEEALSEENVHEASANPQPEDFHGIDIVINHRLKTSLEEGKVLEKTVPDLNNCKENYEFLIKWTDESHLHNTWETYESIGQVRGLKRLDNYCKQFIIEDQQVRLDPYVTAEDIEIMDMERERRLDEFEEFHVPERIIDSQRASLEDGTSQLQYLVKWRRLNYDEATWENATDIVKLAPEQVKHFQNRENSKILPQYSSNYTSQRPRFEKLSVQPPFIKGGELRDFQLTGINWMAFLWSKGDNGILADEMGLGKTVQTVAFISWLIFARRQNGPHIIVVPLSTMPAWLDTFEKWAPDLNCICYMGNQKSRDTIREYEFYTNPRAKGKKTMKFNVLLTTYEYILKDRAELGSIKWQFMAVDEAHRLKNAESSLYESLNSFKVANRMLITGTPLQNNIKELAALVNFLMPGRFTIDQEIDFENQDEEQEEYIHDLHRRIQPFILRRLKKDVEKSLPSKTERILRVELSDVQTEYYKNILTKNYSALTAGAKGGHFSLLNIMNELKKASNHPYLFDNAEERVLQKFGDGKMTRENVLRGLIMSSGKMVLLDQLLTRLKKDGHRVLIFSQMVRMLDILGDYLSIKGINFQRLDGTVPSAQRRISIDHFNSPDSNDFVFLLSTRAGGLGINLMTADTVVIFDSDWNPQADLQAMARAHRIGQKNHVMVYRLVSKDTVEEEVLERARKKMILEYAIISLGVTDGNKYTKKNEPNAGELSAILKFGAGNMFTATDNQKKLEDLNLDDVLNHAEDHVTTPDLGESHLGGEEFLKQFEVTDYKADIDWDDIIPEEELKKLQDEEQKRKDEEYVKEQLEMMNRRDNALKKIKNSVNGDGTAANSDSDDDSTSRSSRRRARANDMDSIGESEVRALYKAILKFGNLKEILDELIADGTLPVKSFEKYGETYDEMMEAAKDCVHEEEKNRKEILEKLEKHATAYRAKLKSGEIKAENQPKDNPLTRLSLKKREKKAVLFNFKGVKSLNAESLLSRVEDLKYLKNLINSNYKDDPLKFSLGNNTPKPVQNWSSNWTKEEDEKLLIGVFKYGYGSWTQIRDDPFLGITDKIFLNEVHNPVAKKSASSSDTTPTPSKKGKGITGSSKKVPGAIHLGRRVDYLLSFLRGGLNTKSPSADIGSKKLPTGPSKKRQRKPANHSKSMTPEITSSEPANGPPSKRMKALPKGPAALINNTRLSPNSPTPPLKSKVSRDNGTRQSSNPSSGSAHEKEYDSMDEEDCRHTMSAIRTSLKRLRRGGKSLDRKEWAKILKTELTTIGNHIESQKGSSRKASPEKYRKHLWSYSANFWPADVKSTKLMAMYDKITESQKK

Sequence of Protein translocase subunit SecA (Escherichia coli (strain K12)) (P10408 whole entry): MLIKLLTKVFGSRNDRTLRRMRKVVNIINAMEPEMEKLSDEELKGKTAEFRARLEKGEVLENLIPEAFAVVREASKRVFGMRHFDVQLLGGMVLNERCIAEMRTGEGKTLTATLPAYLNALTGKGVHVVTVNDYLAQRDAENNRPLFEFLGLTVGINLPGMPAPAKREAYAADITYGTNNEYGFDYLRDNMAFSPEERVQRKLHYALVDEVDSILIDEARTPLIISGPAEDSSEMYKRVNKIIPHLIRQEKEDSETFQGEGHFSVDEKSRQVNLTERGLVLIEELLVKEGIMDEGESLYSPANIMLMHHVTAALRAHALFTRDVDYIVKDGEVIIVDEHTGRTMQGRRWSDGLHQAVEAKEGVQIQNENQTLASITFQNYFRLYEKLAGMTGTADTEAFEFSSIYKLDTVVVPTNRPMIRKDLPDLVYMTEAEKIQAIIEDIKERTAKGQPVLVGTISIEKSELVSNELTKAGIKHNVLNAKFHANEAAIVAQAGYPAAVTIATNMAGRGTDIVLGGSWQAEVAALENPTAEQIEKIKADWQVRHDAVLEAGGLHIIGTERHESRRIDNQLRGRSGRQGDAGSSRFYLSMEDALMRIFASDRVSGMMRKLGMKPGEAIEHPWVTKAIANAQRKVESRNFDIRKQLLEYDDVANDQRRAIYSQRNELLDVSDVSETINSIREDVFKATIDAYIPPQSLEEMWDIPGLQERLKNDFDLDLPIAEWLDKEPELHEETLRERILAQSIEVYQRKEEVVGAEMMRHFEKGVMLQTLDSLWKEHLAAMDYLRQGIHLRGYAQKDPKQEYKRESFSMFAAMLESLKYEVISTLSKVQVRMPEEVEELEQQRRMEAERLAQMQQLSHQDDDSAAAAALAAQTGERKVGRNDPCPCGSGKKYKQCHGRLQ
Sequence of Sialic acid-binding Ig-like lectin 9 (Homo sapiens) (Q9Y336 whole entry): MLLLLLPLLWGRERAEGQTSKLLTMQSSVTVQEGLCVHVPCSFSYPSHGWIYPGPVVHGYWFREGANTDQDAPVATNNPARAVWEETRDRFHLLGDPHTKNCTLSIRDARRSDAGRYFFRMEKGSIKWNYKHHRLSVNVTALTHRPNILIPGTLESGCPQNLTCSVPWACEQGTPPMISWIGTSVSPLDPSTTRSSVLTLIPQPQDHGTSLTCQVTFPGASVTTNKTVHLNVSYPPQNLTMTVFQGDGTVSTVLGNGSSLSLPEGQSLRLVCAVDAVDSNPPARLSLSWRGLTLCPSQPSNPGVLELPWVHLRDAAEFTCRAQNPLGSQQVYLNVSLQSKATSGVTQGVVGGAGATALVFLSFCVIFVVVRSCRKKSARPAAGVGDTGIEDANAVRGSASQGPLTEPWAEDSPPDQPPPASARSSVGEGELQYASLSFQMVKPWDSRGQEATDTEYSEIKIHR

SMILES	Percent Effect [1] [%]	Percent Effect [2] [%]	Percent Effect [3] [%]	Percent Effect [4] [%]	Percent Effect [5] [%]	Percent Effect (Trypanosoma cruzi) [%]	Percent Effect [6] [%]	Percent Effect [7] [%]	Percent Effect (Homo sapiens) [%]	Percent Effect [8] [%]	Percent Effect [9] [%]	Percent Effect [10] [%]	Percent Effect [11] [%]
O=C(Cc1cccs1)N1C[C@@H]2OCCN(CC3CCCO3)[C@@H]2C1 (stereo not given in full)	-3.88	0	-5.27	-1.33	4.51	-2.58	-0.399	15.3	15.2	-19.8	2.08	6.17	-0.242
O=C([C@H]1C[C@H]2OCC[C@H]2N(Cc2cccnc2)C1)N1CCCO1	-1.59	10.8	5.55	3.09	-7.38	-0.489	20.1	27.7	14.1	-7.24	13	15.4	3.21
Cc1ccc(N2CCO[C@H]3CN(CC4CC4)C[C@H]32)nn1	-4.5	2.7	-6.1	0.95	-5.02	7.14	-0.319	19.6	-33.8	1.42	1.08	7.69	5.67
c1cncc(OC[C@@H]2CCC[C@@]23CNCCO3)c1	-5.75	8.11	1.15	89.4	-7.32	-6.75	-3.5	13.1	9.54	-12.4	-3.24	0	-2.43
COCC(=O)NC(C)Cc1cccc(Br)c1 (stereo not given)	-8.66	13.2	-1.17	-9.62	6.28	10.3	-0.383	9.19	12.7	-16.5	7.35	19.5	-12.4
O=C(Cc1ccc(F)cc1)N1CCN(CC(O)C2CC2)CC1 (stereo not given)	-9.94	5.48	0.575	0.569	-4.1	-5.09	-3.64	6.74	10.6	7.07	3.23	10	-5.88
O=C(N[C@H]1CN[C@H]2CCCO[C@H]21)c1cccnc1	1.71	16.4	-0.775	-3.57	7.91	5.36	-2.4	9.33	8.46	-2.82	8.33	11.1	-3
Cc1nc(CN2C[C@@H]3OCCN(c4ncc(F)cn4)[C@@H]3C2)cs1	0.0245	5.33	-1.08	7.05	2.47	-1.74	-58.6	11.3	-21.1	2.24	4.17	15	-7
O=C(C1CCOC1)N1C[C@H]2CN(Cc3ccccn3)C[C@H]2C1 (stereo not given in full)	-0.372	13.5	-0.474	2.96	-5.9	0.293	6.05	16.2	-9.37	-2.63	6.49	15.4	-0.817
Cn1cc(N2CCC3(CCN(Cc4cccnc4)C3)C2=O)cn1 (stereo not given)	1.77	5.41	-4.84	7.18	-13.3	-4.79	1.59	25.1	2.62	-17	0	10.3	-1.3
c1cc(CN2C[C@@H]3COC[C@]3(COCC3CC3)C2)ccn1	1.31	14.7	-0.406	-2.54	-3.01	-4.13	-1.58	7.58	-2.49	-47.3	2.12	7.69	-2.5
Cc1nnc([C@H]2CC[C@@H]3[C@@H](CCN3Cc3c(C)noc3C)O2)o1	-0.00919	8	2.12	3.84	-0.659	-5.79	-54.3	11.4	-18.2	-1.17	6.25	22.5	-6.76
O=C(Cc1ccc(O)c(Cl)c1)N1CCN(CC2CC2)[C@@H]2CS(=O)(=O)C[C@@H]21	-7.75	-1.39	4.65	-2.21	15.8	-1.46	0	7.54	-5.81	-19.1	-2.1	-2.56	-1.95
O=C(c1ccc2c(c1)COC2)N1CCC(Nc2ccccc2)CC1	-4.95	7.79	-0.152	5.07	13.2	5.06	1.78	-4.05	25	1.98	6.8	24.4	-6.83
Cc1ncccc1OCC(=O)N1CCN[C@H]2CS(=O)(=O)C[C@H]21	-6.4	10.8	7.97	-4.66	0.713	0.489	4.71	14.2	-4.73	11.7	9.68	18.5	-1.55
C[C@H]1C[C@@H]2CCN(Cc3ccccn3)C[C@H]2O1	-1.13	0	-1.48	92	-0.495	1.27	1.59	10.5	7.67	-4.58	-2.16	-5.13	-8.15
Cn1cc(CN2CC[C@H]3CO[C@H](CNc4ncccn4)[C@H]3C2)cn1	-1.24	13.3	-0.0582	1.6	-7.11	5.02	-57.2	9.4	3.12	-32.2	7.29	22.5	-6.99
Cc1ncsc1CN1CC[C@H]2C[C@H](c3ccncn3)O[C@@H]2C1	1.18	10.4	1.35	2.98	-6.01	-9.57	0.645	9.4	24.2	0.203	1.06	6.41	-5.8
NCC1(c2cccc(C(F)(F)F)c2)CCOCC1	-1.6	5.41	0.69	-16.1	-3.19	-0.781	25	15.6	7.66	-1.62	7.92	18.3	107
c1csc(CN2CC[C@H]3C[C@H](c4ccncn4)O[C@@H]3C2)c1	2.89	13	2.7	9.99	-6.78	-7.99	5.81	19.7	13.8	-7.55	2.12	6.41	-8.13
